Reference: PubChem BioAssay (EPA / NIEHS)
Activity calls are given as the source filed them. The calls were made as follows: active = hit-call score of the fitted dose curve at least 0.9, where 1 is the maximum; inactive = score below 0.9.

Assays:
[1] = BSK_MyoF_SRB: Viability Assessment in the BioMAP Diversity Plus: MyoF Assay (AID 2284267); conditions: primary human lung fibroblasts;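 also: total protein by SRB absorbance in parallel cultures as cytotoxicity measure; cells assessed 24 h after compound addition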
Procedure, shortened: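 Lung fibroblast cultures, 24 h post-dose; fix 10% TCA, stain 0.1% SRB, read 560 nm. Signal = total protein as cytotoxicity measure; fitted relative to DMSO negative control.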

[2] = read-out: Matrix Metallopeptidase 1 (MMP1), MMP1 (gene 4312); assay: BSK_MyoF_MMP1: BioMAP Diversity Plus: MyoF Assay for Matrix Metallopeptidase 1 (MMP1) Biomarker Activity (AID 2284268); conditions: primary human lung fibroblasts
Procedure, shortened: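 MMP1 measured by ELISA 24 h after dosing primary human lung fibroblasts; cytotoxicity checked in parallel cultures by sulforhodamine B total-protein staining read at 560 nm.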

[3] = read-out: TIMP metallopeptidase inhibitor 1 (TIMP1), TIMP1 (gene 7076); assay: BSK_MyoF_TIMP1: BioMAP Diversity Plus: MyoF Assay for TIMP metallopeptidase inhibitor 1 (TIMP1) Biomarker Activity (AID 2284269); conditions: primary human lung fibroblasts
Procedure, shortened: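 ELISA read-out of TIMP-1 from primary human lung fibroblast cultures 24 h after compound dosing; gain of signal relative to DMSO vehicle baseline defines activity.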

[4] = read-out: Matrix Metallopeptidase 3 (MMP3), MMP3 (gene 4314); assay: BSK_BF4T_MMP3: BioMAP Diversity Plus: BF4T Assay for Matrix Metallopeptidase 3 (MMP3) Biomarker Activity (AID 2284271); conditions: primary human bronchial epithelial cells with fibroblasts
Procedure, shortened: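 MMP-3 level read by ELISA after 24 h chemical exposure of bronchial epithelial cell/dermal fibroblast co-cultures, fitted upward relative to DMSO. Parallel cultures stained with 0.1% SRB after TCA fixation gauge overt cytotoxicity.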

[5] = read-out: Plasminogen Activator Inhibitor-1 (PAI1), SERPINE1 (gene 5054); assay: BSK_BF4T_PAI1: BioMAP Diversity Plus: BF4T Assay for Plasminogen Activator Inhibitor-1 (PAI1) Biomarker Activity (AID 2284273); conditions: primary human bronchial epithelial cells with fibroblasts
Procedure, shortened: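 PAI-1 levels quantified by ELISA 24 h post-dosing in bronchial epithelial cell plus dermal fibroblast cultures. Signal gain referenced to DMSO baseline. Sulforhodamine B total-protein staining of parallel wells checked cytotoxicity.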

[6] = BSK_BF4T_SRB: Viability Assessment in the BioMAP Diversity Plus: BF4T Assay (AID 2284274); conditions: primary human bronchial epithelial cells with fibroblasts
Procedure, shortened: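 Cytotoxicity measured as total protein: cells fixed with 10% TCA, stained with 0.1% SRB, read at 560 nm. Bronchial epithelial/dermal fibroblast co-culture, 24 h after dosing, with positive-direction fitting relative to DMSO.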

[7] = read-out: Matrix Metallopeptidase 9 (MMP9), MMP9 (gene 4318); assay: BSK_BF4T_MMP9: BioMAP Diversity Plus: BF4T Assay for Matrix Metallopeptidase 9 (MMP9) Biomarker Activity (AID 2284276); conditions: primary human bronchial epithelial cells with fibroblasts
Procedure, shortened: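 MMP-9 levels were measured by ELISA after 24 h exposure of bronchial epithelial cell/dermal fibroblast co-cultures, with DMSO as baseline. Parallel cultures were stained with 0.1% SRB after TCA fixation, read at 560 nm, to flag overt cytotoxicity.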

[8] = read-out: Interleukin-8 (IL8), CXCL8 (gene 3576); assay: BSK_IMphg_IL8: BioMAP Diversity Plus: IMphg Assay for Interleukin-8 (IL8) Biomarker Activity (AID 2284277); conditions: primary human endothelial cells with macrophages
Procedure, shortened: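 IL-8 levels were measured by ELISA 24 h after dosing in primary human venular endothelial cell–macrophage cultures, referenced to DMSO; parallel SRB staining monitored overt cytotoxicity.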

[9] = read-out: Intercellular Adhesion Molecule 1 (ICAM1), ICAM1 (gene 3383); assay: BSK_BE3C_ICAM1: BioMAP Diversity Plus: BE3C Assay for Intercellular Adhesion Molecule 1 (ICAM1) Biomarker Activity (AID 2284278); conditions: primary human bronchial epithelial cells;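 also: cell-surface ICAM-1 protein level quantified by ELISA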
Procedure, shortened: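 ELISA read-out of ICAM-1 on human lung bronchial epithelial primary cells, 24 h post-dosing; positive-direction curve fit, DMSO = baseline. SRB total-protein staining of parallel cultures flagged overt cytotoxicity.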

[10] = read-out: Interferon-inducible T-cell alpha chemoattractant (ITAC), CXCL11 (gene 6373); assay: BSK_BE3C_ITAC: BioMAP Diversity Plus: BE3C Assay for Interferon-inducible T-cell alpha chemoattractant (ITAC) Biomarker Activity (AID 2284279); conditions: primary human bronchial epithelial cells
Procedure, shortened: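 ELISA read-out of I-TAC after 24 h chemical dosing of human lung primary bronchial epithelial cells; gain-of-signal fit vs DMSO baseline. Parallel SRB total-protein staining (0.1% SRB, 10% TCA fixation, 560 nm) assessed cytotoxicity.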

[11] = read-out: Interleukin-8 (IL8), CXCL8 (gene 3576); assay: BSK_BE3C_IL8: BioMAP Diversity Plus: BE3C Assay for Interleukin-8 (IL8) Biomarker Activity (AID 2284280); conditions: primary human bronchial epithelial cells
Procedure, shortened: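 Primary human bronchial epithelial cells (BE3C system) were exposed to test chemical for 24 h, and IL-8 levels were then measured by ELISA. Activity was fitted in the positive (gain-of-signal) direction against a DMSO negative-control baseline.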

[12] = read-out: Epidermal growth factor receptor (EGFR), EGFR (gene 1956); assay: BSK_BE3C_EGFR: BioMAP Diversity Plus: BE3C Assay for Epidermal growth factor receptor (EGFR) Biomarker Activity (AID 2284281); conditions: primary human bronchial epithelial cells
Procedure, shortened: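 Human primary bronchial epithelial cells were exposed to compound for 24 h, and cell-surface EGFR was then quantified by ELISA. Activity was fitted in the positive direction against the DMSO vehicle baseline.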

KRT18 (gene 3875) = assay: BSK_BE3C_Keratin818: BioMAP Diversity Plus: BE3C Assay for Keratin 818 Biomarker Activity (AID 2284282); conditions: primary human bronchial epithelial cells
Procedure, shortened: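 ELISA read-out of Keratin 8/18 in BE3C human bronchial epithelial cultures, 24 h post-dosing; positive-direction fit vs DMSO baseline.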

[13] = read-out: Matrix Metallopeptidase 9 (MMP9), MMP9 (gene 4318); assay: BSK_BE3C_MMP9: BioMAP Diversity Plus: BE3C Assay for Matrix Metallopeptidase 9 (MMP9) Biomarker Activity (AID 2284283); conditions: primary human bronchial epithelial cells
Procedure, shortened: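 Cells were dosed, incubated 24 h, then assayed for MMP-9 by ELISA; activity was fitted upward against DMSO. The system used human lung primary bronchial epithelial cells, with SRB total-protein staining run alongside for cytotoxicity.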

[14] = read-out: Plasminogen activator inhibitor-1 (PAI1), SERPINE1 (gene 5054); assay: BSK_CASM3C_PAI1: BioMAP Diversity Plus: CASM3C Assay for Plasminogen activator inhibitor-1 (PAI1) Biomarker Activity (AID 2284284); conditions: primary human coronary artery smooth muscle cells
[15] = read-out: Monocyte Chemoattractant Protein-1 (MCP1), CCL2 (gene 6347); assay: BSK_hDFCGF_MCP1: BioMAP Diversity Plus: hDFCGF Assay for Monocyte Chemoattractant Protein-1 (MCP1) Biomarker Activity (AID 2284285); conditions: primary human foreskin fibroblasts
Procedure, shortened: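 MCP-1 ELISA readout was taken 24 hours after dosing primary human dermal fibroblasts in the hDFCGF system, with DMSO as baseline. Parallel sulforhodamine B staining of total protein tracked overt cytotoxicity.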

[16] = read-out: Vascular cell adhesion molecule 1 (VCAM1), VCAM1 (gene 7412); assay: BSK_IMphg_VCAM1: BioMAP Diversity Plus: IMphg Assay for Vascular cell adhesion molecule 1 (VCAM1) Biomarker Activity (AID 2284286); conditions: primary human endothelial cells with macrophages
Procedure, shortened: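 ELISA read-out of VCAM-1 on venular endothelial cell/macrophage co-cultures at 24 h post-treatment, with DMSO as baseline and positive-direction fitting. Parallel sulforhodamine B total-protein staining (560 nm) served as the overt cytotoxicity measure.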

[17] = read-out: urokinase Plasminogen Activator (uPA), PLAU (gene 5328); assay: BSK_BF4T_uPA: BioMAP Diversity Plus: BF4T Assay for urokinase Plasminogen Activator (uPA) Biomarker Activity (AID 2284275); conditions: primary human bronchial epithelial cells with fibroblasts
Procedure, shortened: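 uPA levels measured by ELISA at 24 hours in BF4T cultures (bronchial epithelial cells plus dermal fibroblasts) and compared with DMSO; cytotoxicity tracked in parallel cultures by sulforhodamine B staining.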

Measured: outcome

OCCCC(F)(F)C(F)(F)C(F)(F)F
not listed: [17]
inactive: all other assays above

C=C(C)C(=O)OCCC(F)(F)C(F)(F)C(F)(F)C(F)(F)C(F)(C(F)(F)F)C(F)(F)F
not listed: [7] | [17]
inactive: all other assays above

O=S(=O)(OCCOC(F)(F)F)C(F)(F)F
not listed: [17]
inactive: all other assays above

FC(F)(Br)C(F)(F)C(F)(F)C(F)(F)C(F)(F)C(F)(F)Br
not listed: [7] | [17]
inactive: all other assays above

C=CC(F)(F)C(F)(F)C(F)(F)C(F)(F)C(F)(F)C(F)(F)C(F)(F)C(F)(F)F
not listed: [7]
inactive: all other assays above
